Bioassay records: PubChem BioAssay, National Center for Advancing Translational Sciences (NCATS)
A selection: hits, their analogues and other compounds. The true share with any hit is near 21%.
DT40 TDP1 no CPT = qHTS for Inhibitors of human tyrosyl-DNA phosphodiesterase 1 (TDP1): qHTS in cells in absence of CPT; DT40 Tdp1-/- hTDP1 cells, no CPT, ATP luminescence, 48 h; Potency, µM (top dose mostly 46.2 µM), inactives show at the top dose activity change, negative = growth inhibition, actives largely listed as inhibitors; actives 15% (n = 420,000); AID 686978, 2013; note: potency is the fitted concentration of half-maximal effect; % is set by controls: 0 for no effect and ±100 for the full control effect; nearly all actives have a fitted effect of over 55% in size
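Growth of hTDP1-complemented DT40 Tdp1-knockout cells is measured by ATP luminescence after at least 48 hr compound exposure at 37 °C, with DMSO substituting for the 20 nM CPT used in the parallel screen.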
IL1B secr inh = qHTS for Inhibitors of Inflammasome Signaling: IL-1-beta AlphaLISA Primary Screen. THP-1 LPS/ATP IL-1B secretion, AlphaLISA, 16 h; hits give low values. activity change, % at 57.5 µM. actives 4.7% (n = 360,000). AID 743279, 2014; in the data active = activity change below about -50%; inconclusive = mostly about -30% to -49%; note: % is set by controls: 0 for no effect and ±100 for the full control effect
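Secreted IL-1B measured by AlphaLISA bead assay after 16 h compound exposure of THP-1 cells; compounds (final up to 57.5 uM) added 1 h before LPS (250 ng/mL) and ATP (1.25 mM) stimulation; lower signal means less secretion.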
ClpP mod = qHTS Assay for Activators of ClpP | purified B. subtilis ClpP, FRET peptide cleavage, 20 min | Potency, µM (top dose mostly 57.5 µM), for inactives: top-dose activity change, negative = active | actives 1.9% (n = 340,000) | AID 651965, 2013; active = well fitted falling curve with a large enough effect; inconclusive = small, poorly fitted or top-dose-only effect; inactive = no such curve, though single readings can be large or run the other way; note: potency is the fitted concentration of half-maximal effect; the source files actives as falling curves though it sought activators and does not explain the sign; nearly all actives have a fitted effect of over 65% in size
Target sequence (P80244 whole entry, looked up): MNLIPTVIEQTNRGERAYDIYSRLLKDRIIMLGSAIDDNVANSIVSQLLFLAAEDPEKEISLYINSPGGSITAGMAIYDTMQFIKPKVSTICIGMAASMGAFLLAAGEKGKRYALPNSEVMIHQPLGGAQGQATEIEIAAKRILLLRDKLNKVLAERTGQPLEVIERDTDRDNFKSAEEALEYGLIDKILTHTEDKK
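Buffer: 100 mM Tris/HCl pH8, 100 mM KCl, 0.05% low protease BSA, 2.5% glycerol, 0.01% Tween-20. ClpP 10 microg/mL final; 20 min RT; delta FRET normalized to ADEP and DMSO controls.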
D3 antag = qHTS of D3 Dopamine Receptor Antagonist: qHTS. D(3) dopamine receptor (Homo sapiens), P35462. D3R cells, DiscoveRx beta-arrestin luminescence, antagonist mode; hits give low values. max response, negative = inhibition, %. actives 2.5% (n = 360,000). AID 652054, 2013; in the data active = max response below about -50%; inconclusive = no clear call, values can overlap the other calls; note: % is set by controls: 0 for no effect and ±100 for the full control effect
Target sequence (P35462 whole entry, looked up): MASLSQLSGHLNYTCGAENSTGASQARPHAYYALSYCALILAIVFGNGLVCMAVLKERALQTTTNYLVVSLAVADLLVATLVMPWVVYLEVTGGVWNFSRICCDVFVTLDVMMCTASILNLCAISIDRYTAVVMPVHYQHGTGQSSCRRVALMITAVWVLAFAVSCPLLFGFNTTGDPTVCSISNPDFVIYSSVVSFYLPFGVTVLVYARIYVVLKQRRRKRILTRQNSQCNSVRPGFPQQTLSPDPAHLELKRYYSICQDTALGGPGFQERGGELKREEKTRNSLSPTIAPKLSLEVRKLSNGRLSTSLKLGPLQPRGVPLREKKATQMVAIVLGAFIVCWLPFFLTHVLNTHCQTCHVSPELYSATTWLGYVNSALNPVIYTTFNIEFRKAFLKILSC
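Cells plated overnight at 1500 cells/well, then exposed to library compounds with dopamine controls for 90 minutes at 37 degrees C. DiscoveRx reagent added for 30–60 minutes at room temperature; luminescence read, quantitative HTS format.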
DT40 TDP1 CPT = qHTS for Inhibitors of human tyrosyl-DNA phosphodiesterase 1 (TDP1): qHTS in cells in presence of CPT; chicken DT40 Tdp1-/-;hTDP1 cells + 20 nM CPT, ATP luminescence, 48 h; Potency, µM (doses to about 46.2 µM), inactives show at the top dose activity change, negative = growth inhibition, hits mostly inhibitors; actives 12% (n = 420,000); AID 686979, 2013; note: potency is the fitted concentration of half-maximal effect; % is set by controls: 0 for no effect and ±100 for the full control effect; nearly all actives have a fitted effect of over 55% in size
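Chicken DT40 Tdp1-/- cells stably complemented with human TDP1 were seeded at 400 cells/well in medium containing 20 nM camptothecin, exposed to pin-transferred compounds, and grown at 37 °C for at least 48 hr. Viability was read as ATP luminescence.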
DRD3 agonist = qHTS of D3 Dopamine Receptor Agonist: qHTS | D(3) dopamine receptor (Homo sapiens), P35462 | D3R DiscoveRx beta-arrestin cells, luminescence, 90 min | max activation, % | actives 0.58% (n = 410,000) | AID 652048, 2013; in the data active = max activation above about 30%; note: 0% is about no effect
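Agonist-mode cell screen: cells plated at 1500/well and incubated overnight at 37 °C, then exposed to library compounds for 90 min at 37 °C. Detection reagent was added for 30–60 min at room temperature, and luminescence was read.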
The depositor's hits bear a star; u = inconclusive; x = no result given; [ ] = remark or other dose. Unless noted, calls come from the whole dose curve; as a rule, active = well fitted inhibition curve with a large enough effect; inconclusive = small, poorly fitted or top-dose-only effect; inactive = flat fitted curve, though single readings scatter.

SMILES	DT40 TDP1 no CPT	IL1B secr inh	ClpP mod	D3 antag	DT40 TDP1 CPT	DRD3 agonist
Cn1c(NCc2cccc(Br)c2)nc2ccccc21	u	u	-1.0%	-58.1*	u	-12.7
CCOC(=O)c1ccc2oc(=O)n(Cc3ccccc3)c2c1	-23.0%	x	-4.6%	x	-27.7%	12.7
CC1(C)S[C@@H]2C(C(=O)O)NC(=O)N2C1C(=O)O (stereo partly drawn)	-6.2%	x	-1.0%	x	2.5%	x
C=CCn1c(SCC(=O)NC2CCCCC2)nnc1-c1sc(N)nc1C	-2.4%	4.2	3.7%	-51.0*	6.3%	-0.8
Cc1nc2cc(NC(=O)[C@@H]3C[C@@H](Sc4ccccn4)CN3Cc3ccccc3F)ccc2s1	-2.8%	x	x	x	-4.3%[9.04 µM]	x
COc1cccc(-c2nn(-c3ccccc3)cc2CN(C)Cc2ccon2)c1	11.2µM*	-14.5	-2.6%	7.3	-29.9%	9.5
COc1cc(-c2nc3sccn3c2Nc2cccc(C)c2)ccc1O	16.4µM*	x	-1.2%	x	u	6.8
Cc1cc(Cl)ccc1OCCCC(=O)Nc1cccnc1	23.1µM*	2.8	1.8%	u	14.6µM*	-4.7
COCCn1ccc2c(OCC(=O)Nc3ccccc3OC)cccc2c1=O	20.6µM*	u	u	3.1	18.4µM*	-6.5
C[C@]12CCC(=O)C=C1[C@@H]1C[C@@H]1[C@H]1[C@@H]3[C@@H]4C[C@@H]4[C@@]4(CCC(=O)O4)[C@@]3(C)CC[C@@H]12	7.5µM*	x	x	x	8.41µM*	-10.0
COC(=O)C(N)CS (stereo not drawn)	24.7%	x	x	x	6.7%	x
CCCc1cc(=O)[nH]c(SCC(=O)Nc2ccc(OC)c(S(=O)(=O)N3CCCCC3)c2)n1	-22.4%	31.5	1.7%	2.0	u	-0.5
CN(CC(=O)N(CCO)Cc1ccccc1)S(=O)(=O)c1ccc2c(c1)c(=O)n(C)c(=O)n2C	-0.6%	0.0	-16.9%	24.2	-4.3%	-2.5
O=C(/C=C/c1c(F)cccc1Cl)c1ccc(F)cc1	25.9µM*	-2.5	-12.3%	10.8	20.6µM*	-13.0
CCOC(=O)CSc1nc2cc(S(=O)(=O)N3CCOCC3)ccc2n1CC	-17.1%	-90.3*	x	9.0	-13.9%	-0.6
CCOC(=O)c1ccc(-c2ccc(C3Nc4ccccc4C(=O)N3O)o2)cc1 (stereo not drawn)	u	70.9	-10.0%	-1.5	u	7.1
COc1ccc(NC2=CC(=O)CC(c3ccccc3)C2)c(OC)c1 (stereo not drawn)	3.26µM*	-11.0	-1.0%	-22.1	4.11µM*	-9.6
Cc1ccc(NC2=CC(=O)CC(c3ccccc3)C2)cc1 (stereo not drawn)	3.66µM*	-0.9	0.4%	12.5	2.91µM*	-9.2
Cc1ccc(OCc2nc3ccccc3[nH]2)cc1	u	u	x	-5.1	u	0.0
COc1ccc(OCc2nc(-c3ccc(F)c(F)c3)cs2)cc1	-14.7%	-16.0	x	5.9	-18.3%	25.6
CC[C@@H](C)C(NC(=O)OC(C)(C)C)c1cn([C@@H](Cc2cc3ccccc3[nH]2)C(=O)N2CCN(C(=O)OC(C)(C)C)CC2)nn1 (stereo partly drawn)	23.1µM*	u	0.8%	-14.5	23.1µM*	-33.4
COC(=O)c1ccccc1NC(=O)CCCS(=O)(=O)c1nc(-c2ccccc2OC)cc(C(F)(F)F)n1	-20.5%	x	2.6%	x	-0.3%	-5.4
COC(=O)C1CCN(C(=O)c2cc3c(=O)n4cccc(C)c4nc3n2Cc2ccccc2)CC1	u	23.7	0.5%	-2.0	u	4.8
CN(C)c1ccc(-c2nc3ccc(Cl)cn3c2Nc2ccc3c(c2)OCCO3)cc1	14.6µM*	x	3.6%	x	u	-16.0
CC(C)C(=O)Nc1cccc(C(=O)N2CCCCC2C)c1 (stereo not drawn)	14.6µM*	13.5	1.1%	26.4	18.4µM*	0.1
SMILES	DT40 TDP1 no CPT	IL1B secr inh	ClpP mod	D3 antag	DT40 TDP1 CPT	DRD3 agonist
O=C(NCCc1ccccc1)C(c1cccs1)N(C(=O)c1csnn1)C1CC1 (stereo not drawn)	-28.4%	-7.8	-1.3%	-28.4	u	-4.7
Cc1ccccc1OCCNc1cc(N2CCCCC2)ccc1[N+](=O)[O-]	u	-16.8	-1.6%	-23.8	20.6µM*	1.9
O=C(OCC(=O)N1N=C(c2ccc(Cl)cc2)CC1c1ccco1)c1cncc(Br)c1 (stereo not drawn)	23.1µM*	u	x	11.5	u	7.4
[O-][n+]1nc2ccccc2c2ccccc21	-17.2%	-19.1	2.5%	-11.7	-2.5%	1.3
Cc1cccc(CCNC(=O)c2cnc3c(C)cccn3c2=O)c1	u	x	4.8%	x	-25.6%	6.3
O=C(O)C(Cc1ccnc2ccccc12)=NO	-11.5%	5.3	1.5%	-9.9	1.7%	3.4
Cc1ccc(NC(=O)c2nc(S(=O)(=O)Cc3ccc(F)cc3)ncc2Cl)cc1C	2.31µM*	x	5.9%	x	3.66µM*	-22.7
O=C(Nc1cccc(NC(=O)c2ccccc2Cl)c1)c1cccc(Br)c1	u	x	-5.2%	x	u	2.1
O=C(CSc1nnc(-c2ccccn2)n1Cc1ccco1)c1ccccc1	u	-8.5	-1.0%	13.5	u	-1.5
Cc1cccc(N2CCN(C(=O)c3cccn3-c3nnc(N4CCCCC4)s3)CC2)c1C	23.1µM*	x	-4.2%	x	23.1µM*	14.4
COc1ccc(C2C(C(=O)Nc3ccccc3)=C(C)Nc3nc(-c4ccccc4)nn32)c(OC)c1 (stereo not drawn)	u	x	-19.7%	x	16.4µM*	-15.1
COc1cc(NC(=O)CN2CCN(c3ccc(F)cc3)CC2)cc(OC)c1	u	x	-3.0%	x	-21.6%	1.6
Cc1nn(Cc2ccccc2)c(Cl)c1/C=N/NC(=O)c1cccnc1	u	48.5	-3.1%	10.0	-2.1%	-1.8
Cc1ccc2onc(CNC(=O)N3CCN(c4cc(Cl)ccc4C)CC3)c2c1	u	x	-1.5%	x	u	1.1
COc1cccc(NC(=O)c2oc3ccc(S(=O)(=O)N4CCC5(CC4)OCCO5)cc3c2C)c1	5.17µM*	x	57.9%	x	5.8µM*	6.7
Cn1c(=O)[nH]c(=O)c2c1nc(SCCN1CCCCC1)n2CCCc1ccccc1	u	-22.1	1.4%	-68.2*	u	3.4
CC(C)N1CCC1(C)C(=O)Nc1cccc2ccccc12 (stereo not drawn)	u	12.4	-6.3%	6.2	u	7.8
CC1(C(=O)NCC2CC2)Cc2c(-c3ccc4c(c3)OCO4)ccnc2O1 (stereo not drawn)	5.17µM*	45.7	4.6%	0.0	4.61µM*	-9.6
